# Experimental data taken from publication PMC7862700, “An all-to-all approach to the identification of sequence-specific readers for epigenetic DNA modifications on cytosine”.
# Legend:
# Assay in all cases: DAPPL (digital affinity profiling via proximity ligation, sequencing); 10 mM Tris-HCl pH 7.5, 50 mM NaCl, 1 mM DTT, 4% glycerol, room temperature, 30 min; GST-TFs on glutathione beads, 16-mer random dsDNA library, 0.1% formaldehyde crosslink after washing; high values mean tight binding
# [1] = target: T1, FEV (Homo sapiens, UniProt Q99581 1-238); conditions: protein: recombinant; tags: N-terminal GST; dsDNA, one strand shown
# T1 sequence: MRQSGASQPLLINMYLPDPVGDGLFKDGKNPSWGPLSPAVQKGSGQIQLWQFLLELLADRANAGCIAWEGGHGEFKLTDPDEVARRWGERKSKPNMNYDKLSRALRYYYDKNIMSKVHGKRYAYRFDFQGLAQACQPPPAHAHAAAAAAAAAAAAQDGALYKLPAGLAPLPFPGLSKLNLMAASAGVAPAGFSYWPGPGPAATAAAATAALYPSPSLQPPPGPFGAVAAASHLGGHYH
# In short: (§1)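 Yeast served to express human transcription factors as GST fusions, which were then captured on glutathione beads and labelled with DNA barcodes. Pooled with a tag-only sample, they were incubated with 200 nmole of a 16-mer random double-stranded DNA library for 30 min at room temperature in Tris/NaCl/DTT/glycerol buffer, washed, crosslinked with 0.1% formaldehyde, ligated by proximity, amplified by PCR and sequenced. Dividing each hexamer's read frequency for a factor by its frequency for the tag-only sample gives the binding signal.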
# [2] = target: ETV5 (Homo sapiens, UniProt P41161 1-510); conditions: protein: recombinant; tags: N-terminal GST; dsDNA, one strand shown
# In short: as §1
# [3] = target: HSF1 (Homo sapiens, UniProt Q00613 1-529); conditions: protein: recombinant; tags: N-terminal GST; chain copies: 3; dsDNA, one strand shown
# In short: as §1
# [4] = target: T2, SPIC (Homo sapiens, UniProt Q8N5J4 1-248); conditions: protein: recombinant; tags: N-terminal GST; dsDNA, one strand shown
# T2 sequence: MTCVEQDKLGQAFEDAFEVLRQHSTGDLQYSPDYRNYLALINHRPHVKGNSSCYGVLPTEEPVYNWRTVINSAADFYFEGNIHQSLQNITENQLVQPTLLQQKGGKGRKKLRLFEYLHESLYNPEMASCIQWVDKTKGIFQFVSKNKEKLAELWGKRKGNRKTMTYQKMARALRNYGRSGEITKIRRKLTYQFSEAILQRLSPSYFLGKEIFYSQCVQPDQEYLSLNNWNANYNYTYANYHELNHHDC
# In short: as §1
# [5] = target: ELF4 (Homo sapiens, UniProt Q99607 1-663); conditions: protein: recombinant; tags: N-terminal GST; dsDNA, one strand shown
# In short: as §1
# [6] = target: T3, ELK4 (Homo sapiens, UniProt P28324-2 1-405); conditions: protein: recombinant; tags: N-terminal GST; dsDNA, one strand shown
# T3 sequence: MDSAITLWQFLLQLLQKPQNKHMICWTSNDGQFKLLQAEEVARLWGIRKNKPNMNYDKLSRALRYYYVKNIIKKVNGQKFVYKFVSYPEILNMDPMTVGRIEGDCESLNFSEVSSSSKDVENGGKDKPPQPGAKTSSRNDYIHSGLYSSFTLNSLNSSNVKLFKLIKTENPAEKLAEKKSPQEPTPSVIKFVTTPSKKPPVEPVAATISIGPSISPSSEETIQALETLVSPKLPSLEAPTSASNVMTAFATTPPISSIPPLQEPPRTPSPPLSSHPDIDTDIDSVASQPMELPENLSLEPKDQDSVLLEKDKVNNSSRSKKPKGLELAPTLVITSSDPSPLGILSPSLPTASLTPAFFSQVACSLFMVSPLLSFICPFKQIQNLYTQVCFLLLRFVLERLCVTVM
# In short: as §1
# [7] = target: T4, ETV2 (Homo sapiens, UniProt O00321 1-342); conditions: protein: recombinant; tags: N-terminal GST; dsDNA, one strand shown
# T4 sequence: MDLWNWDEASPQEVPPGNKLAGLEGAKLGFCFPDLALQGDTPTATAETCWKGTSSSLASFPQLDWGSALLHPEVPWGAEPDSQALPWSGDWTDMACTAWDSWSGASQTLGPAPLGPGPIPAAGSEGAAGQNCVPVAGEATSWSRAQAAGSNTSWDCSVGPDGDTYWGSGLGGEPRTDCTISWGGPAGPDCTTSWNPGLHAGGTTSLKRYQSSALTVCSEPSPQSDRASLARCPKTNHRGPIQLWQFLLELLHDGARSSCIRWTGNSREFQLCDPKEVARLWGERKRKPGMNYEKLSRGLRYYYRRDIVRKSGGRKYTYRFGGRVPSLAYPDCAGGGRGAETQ
# In short: as §1
# [8] = target: T5, ELF3 (Homo sapiens, UniProt P78545 1-371); conditions: protein: recombinant; tags: N-terminal GST; dsDNA, one strand shown
# T5 sequence: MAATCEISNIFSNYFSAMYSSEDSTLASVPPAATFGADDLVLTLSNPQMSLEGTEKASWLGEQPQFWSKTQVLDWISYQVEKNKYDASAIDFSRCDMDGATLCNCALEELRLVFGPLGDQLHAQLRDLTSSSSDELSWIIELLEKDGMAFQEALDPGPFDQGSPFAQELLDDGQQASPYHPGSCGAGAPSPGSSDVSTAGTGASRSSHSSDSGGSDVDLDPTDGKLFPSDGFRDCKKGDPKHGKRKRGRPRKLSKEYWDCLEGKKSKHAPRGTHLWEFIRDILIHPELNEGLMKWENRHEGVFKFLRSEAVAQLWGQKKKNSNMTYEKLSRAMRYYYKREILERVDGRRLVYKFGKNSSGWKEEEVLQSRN
# In short: as §1
# [9] = target: CRX (Homo sapiens, UniProt O43186 1-299); conditions: protein: recombinant; tags: N-terminal GST; dsDNA, one strand shown
# In short: as §1
# [10] = target: ETV1 (Homo sapiens, UniProt P50549 1-477); conditions: protein: recombinant; tags: N-terminal GST; dsDNA, one strand shown
# In short: as §1
# [11] = target: T6, ERF (Homo sapiens, UniProt P50548 1-548); conditions: protein: recombinant; tags: N-terminal GST; dsDNA, one strand shown
# T6 sequence: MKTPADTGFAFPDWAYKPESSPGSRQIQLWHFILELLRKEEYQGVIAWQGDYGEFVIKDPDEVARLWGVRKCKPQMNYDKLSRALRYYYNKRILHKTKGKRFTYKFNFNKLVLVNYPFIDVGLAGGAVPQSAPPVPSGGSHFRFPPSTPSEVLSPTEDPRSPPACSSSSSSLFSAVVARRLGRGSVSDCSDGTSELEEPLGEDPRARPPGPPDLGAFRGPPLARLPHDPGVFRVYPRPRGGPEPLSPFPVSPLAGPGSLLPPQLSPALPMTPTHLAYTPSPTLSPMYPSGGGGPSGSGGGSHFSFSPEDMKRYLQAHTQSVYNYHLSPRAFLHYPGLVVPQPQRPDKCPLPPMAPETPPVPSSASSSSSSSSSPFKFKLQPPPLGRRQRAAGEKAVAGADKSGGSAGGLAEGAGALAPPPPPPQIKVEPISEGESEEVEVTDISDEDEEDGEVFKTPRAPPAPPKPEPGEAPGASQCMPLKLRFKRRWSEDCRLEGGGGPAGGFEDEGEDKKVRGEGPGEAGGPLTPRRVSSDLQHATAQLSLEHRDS
# In short: as §1
# [12] = target: T7, ETV3L (Homo sapiens, UniProt Q6ZN32 1-361); conditions: protein: recombinant; tags: N-terminal GST; dsDNA, one strand shown
# T7 sequence: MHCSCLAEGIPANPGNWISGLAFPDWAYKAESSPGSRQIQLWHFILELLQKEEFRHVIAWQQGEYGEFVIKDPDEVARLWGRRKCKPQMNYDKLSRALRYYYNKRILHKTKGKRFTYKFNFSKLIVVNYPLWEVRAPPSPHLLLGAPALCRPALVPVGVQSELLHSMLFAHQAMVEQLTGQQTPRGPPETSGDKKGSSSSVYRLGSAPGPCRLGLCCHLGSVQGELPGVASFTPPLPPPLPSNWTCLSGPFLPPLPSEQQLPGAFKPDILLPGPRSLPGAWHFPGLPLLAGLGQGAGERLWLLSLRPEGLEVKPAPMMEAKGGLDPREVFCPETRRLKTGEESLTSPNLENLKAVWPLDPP
# In short: as §1
# [13] = target: T8, ETS2 (Homo sapiens, UniProt P15036 1-469); conditions: protein: recombinant; tags: N-terminal GST; dsDNA, one strand shown
# T8 sequence: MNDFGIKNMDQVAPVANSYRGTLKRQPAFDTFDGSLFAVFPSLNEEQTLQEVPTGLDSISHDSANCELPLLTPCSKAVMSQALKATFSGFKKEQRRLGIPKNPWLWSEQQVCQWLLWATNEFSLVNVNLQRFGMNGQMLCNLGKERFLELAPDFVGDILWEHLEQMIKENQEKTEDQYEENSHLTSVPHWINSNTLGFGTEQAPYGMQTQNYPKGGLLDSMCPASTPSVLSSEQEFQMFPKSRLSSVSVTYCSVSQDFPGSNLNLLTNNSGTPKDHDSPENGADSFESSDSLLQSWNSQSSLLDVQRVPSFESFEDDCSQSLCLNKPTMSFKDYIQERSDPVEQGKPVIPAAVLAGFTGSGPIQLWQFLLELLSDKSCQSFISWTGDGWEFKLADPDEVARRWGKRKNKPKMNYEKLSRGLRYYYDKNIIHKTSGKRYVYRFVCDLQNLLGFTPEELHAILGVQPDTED
# In short: as §1
# [14] = target: T9, SPDEF (Homo sapiens, UniProt O95238 1-335); conditions: protein: recombinant; tags: N-terminal GST; dsDNA, one strand shown
# T9 sequence: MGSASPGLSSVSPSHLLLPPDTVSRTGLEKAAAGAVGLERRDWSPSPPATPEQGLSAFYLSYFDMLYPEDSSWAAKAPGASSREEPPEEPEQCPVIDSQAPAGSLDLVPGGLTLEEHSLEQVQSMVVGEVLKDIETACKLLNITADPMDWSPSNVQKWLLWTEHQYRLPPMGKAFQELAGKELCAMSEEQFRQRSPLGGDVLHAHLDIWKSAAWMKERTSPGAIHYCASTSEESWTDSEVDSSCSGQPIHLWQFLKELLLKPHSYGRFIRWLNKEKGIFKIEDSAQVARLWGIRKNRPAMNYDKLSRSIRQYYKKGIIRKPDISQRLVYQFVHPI
# In short: as §1
# [15] = target: T10, ETV7 (Homo sapiens, UniProt Q9Y603 1-341); conditions: protein: recombinant; tags: N-terminal GST; dsDNA, one strand shown
# T10 sequence: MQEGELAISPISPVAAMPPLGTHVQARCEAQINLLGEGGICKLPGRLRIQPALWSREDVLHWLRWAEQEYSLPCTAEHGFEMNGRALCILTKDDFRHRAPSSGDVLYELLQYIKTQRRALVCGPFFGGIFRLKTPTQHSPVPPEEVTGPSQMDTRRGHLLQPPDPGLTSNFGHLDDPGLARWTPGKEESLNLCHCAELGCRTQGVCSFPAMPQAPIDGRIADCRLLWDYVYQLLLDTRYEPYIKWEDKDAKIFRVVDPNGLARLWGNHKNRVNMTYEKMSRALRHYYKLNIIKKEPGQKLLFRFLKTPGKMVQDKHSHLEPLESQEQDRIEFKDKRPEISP
# In short: as §1
# [16] = target: T11, ELF5 (Homo sapiens, UniProt Q9UKW6-2 1-255); conditions: protein: recombinant; tags: N-terminal GST; dsDNA, one strand shown
# T11 sequence: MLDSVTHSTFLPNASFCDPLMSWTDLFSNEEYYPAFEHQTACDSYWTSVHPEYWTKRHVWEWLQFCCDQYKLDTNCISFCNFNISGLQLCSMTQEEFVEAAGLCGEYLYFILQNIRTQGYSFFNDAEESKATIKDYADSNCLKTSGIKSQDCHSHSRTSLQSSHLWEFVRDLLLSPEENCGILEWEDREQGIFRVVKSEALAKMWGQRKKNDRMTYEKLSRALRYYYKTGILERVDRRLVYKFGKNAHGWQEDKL
# In short: as §1
# [17] = target: T12, ETV3 (Homo sapiens, UniProt P41162-2 1-143); conditions: protein: recombinant; tags: N-terminal GST; dsDNA, one strand shown
# T12 sequence: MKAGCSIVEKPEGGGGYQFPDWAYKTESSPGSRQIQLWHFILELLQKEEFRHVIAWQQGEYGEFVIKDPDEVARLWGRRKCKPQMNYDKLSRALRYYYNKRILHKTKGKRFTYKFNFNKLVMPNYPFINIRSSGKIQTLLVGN
# In short: as §1
# [18] = target: ETV6 (Homo sapiens, UniProt P41212 1-452); conditions: protein: recombinant; tags: N-terminal GST; dsDNA, one strand shown
# In short: as §1
# Sequence of ELF4 (Q99607 whole entry): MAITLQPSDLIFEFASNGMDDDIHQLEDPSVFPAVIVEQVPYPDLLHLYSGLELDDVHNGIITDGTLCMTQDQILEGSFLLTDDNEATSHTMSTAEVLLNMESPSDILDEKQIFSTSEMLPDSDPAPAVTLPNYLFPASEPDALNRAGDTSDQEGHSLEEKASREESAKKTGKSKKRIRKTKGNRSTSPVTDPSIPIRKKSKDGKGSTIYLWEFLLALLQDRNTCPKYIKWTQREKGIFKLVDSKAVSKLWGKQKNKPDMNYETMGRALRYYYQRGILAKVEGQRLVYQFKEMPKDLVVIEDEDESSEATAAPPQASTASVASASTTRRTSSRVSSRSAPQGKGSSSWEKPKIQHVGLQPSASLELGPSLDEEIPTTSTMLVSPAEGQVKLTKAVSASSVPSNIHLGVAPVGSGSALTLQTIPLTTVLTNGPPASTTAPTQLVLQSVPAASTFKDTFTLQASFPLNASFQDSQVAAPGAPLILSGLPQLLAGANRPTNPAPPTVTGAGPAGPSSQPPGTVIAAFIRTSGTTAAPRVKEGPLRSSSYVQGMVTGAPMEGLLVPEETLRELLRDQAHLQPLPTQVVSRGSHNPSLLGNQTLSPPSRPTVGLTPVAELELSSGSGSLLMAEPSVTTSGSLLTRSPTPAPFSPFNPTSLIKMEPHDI
# Sequence of ETV5 (P41161 whole entry): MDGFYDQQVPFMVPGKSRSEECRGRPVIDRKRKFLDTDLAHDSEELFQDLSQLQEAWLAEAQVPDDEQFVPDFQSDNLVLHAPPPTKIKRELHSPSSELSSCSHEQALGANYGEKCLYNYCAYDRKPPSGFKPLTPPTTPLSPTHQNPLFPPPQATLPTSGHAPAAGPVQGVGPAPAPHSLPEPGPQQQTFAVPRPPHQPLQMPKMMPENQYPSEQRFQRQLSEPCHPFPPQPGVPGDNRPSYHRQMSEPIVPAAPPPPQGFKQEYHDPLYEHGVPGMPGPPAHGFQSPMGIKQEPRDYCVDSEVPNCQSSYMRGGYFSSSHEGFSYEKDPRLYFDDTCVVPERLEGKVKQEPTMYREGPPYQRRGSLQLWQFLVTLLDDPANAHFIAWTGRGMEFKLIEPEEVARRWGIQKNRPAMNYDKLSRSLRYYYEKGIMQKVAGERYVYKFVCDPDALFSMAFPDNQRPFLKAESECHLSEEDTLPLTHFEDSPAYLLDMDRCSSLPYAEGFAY
# Sequence of ETV1 (P50549 whole entry): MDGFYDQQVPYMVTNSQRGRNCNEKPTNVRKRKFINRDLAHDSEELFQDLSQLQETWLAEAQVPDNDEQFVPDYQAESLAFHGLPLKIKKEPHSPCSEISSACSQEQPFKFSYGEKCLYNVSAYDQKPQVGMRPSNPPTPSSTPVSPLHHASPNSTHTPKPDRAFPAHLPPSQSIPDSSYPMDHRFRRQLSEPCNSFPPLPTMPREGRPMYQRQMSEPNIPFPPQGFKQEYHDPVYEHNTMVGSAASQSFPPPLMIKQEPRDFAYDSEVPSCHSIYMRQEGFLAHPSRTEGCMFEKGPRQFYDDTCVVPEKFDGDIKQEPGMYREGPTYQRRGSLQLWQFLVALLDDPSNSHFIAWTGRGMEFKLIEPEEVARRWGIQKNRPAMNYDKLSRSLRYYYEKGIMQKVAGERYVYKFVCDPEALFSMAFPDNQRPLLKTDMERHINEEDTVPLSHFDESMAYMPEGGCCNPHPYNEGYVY
# Sequence of CRX (O43186 whole entry): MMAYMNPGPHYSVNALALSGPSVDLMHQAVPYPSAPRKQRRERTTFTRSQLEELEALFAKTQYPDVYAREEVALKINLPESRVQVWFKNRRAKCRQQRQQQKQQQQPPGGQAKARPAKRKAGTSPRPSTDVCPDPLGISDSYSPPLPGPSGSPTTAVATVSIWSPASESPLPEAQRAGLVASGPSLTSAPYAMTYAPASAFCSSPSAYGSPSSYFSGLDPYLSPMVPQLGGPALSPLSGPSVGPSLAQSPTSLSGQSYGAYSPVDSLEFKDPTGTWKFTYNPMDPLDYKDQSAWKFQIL
# Sequence of ETV6 (P41212 whole entry): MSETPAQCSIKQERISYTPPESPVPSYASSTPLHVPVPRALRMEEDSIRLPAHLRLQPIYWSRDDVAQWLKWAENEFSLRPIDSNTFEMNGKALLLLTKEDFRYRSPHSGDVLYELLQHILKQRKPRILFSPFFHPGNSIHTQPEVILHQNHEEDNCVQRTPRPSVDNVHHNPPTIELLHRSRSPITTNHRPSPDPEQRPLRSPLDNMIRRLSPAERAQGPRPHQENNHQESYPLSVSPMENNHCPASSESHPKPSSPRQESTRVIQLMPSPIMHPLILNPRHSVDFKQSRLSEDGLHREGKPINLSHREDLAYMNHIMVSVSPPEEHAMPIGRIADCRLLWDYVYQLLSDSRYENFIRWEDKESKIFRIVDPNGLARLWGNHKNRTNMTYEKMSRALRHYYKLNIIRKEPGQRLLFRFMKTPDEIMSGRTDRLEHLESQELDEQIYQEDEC
# Sequence of HSF1 (Q00613 whole entry): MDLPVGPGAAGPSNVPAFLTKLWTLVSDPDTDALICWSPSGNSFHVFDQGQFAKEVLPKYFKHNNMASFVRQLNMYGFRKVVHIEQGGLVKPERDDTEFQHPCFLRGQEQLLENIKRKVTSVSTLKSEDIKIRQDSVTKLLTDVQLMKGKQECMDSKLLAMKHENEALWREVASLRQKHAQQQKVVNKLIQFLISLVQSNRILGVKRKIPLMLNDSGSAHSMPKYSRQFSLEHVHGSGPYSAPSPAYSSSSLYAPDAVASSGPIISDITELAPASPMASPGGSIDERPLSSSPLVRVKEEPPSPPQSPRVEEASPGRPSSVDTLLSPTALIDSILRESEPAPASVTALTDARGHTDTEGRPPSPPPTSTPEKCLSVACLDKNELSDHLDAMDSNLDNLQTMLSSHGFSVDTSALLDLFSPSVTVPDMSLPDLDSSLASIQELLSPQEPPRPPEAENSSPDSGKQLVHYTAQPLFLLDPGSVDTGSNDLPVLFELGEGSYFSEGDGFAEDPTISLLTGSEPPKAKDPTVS
sequence,measurement,setting,value
TACTCC,binding signal,[1],"1.25 fold enrichment (6-mer frequency, TF over GST control)"
same,binding signal,[2],"1.27 fold enrichment (6-mer frequency, TF over GST control)"
same,binding signal,[3],"1.18 fold enrichment (6-mer frequency, TF over GST control)"
same,binding signal,[4],"1.23 fold enrichment (6-mer frequency, TF over GST control)"
same,binding signal,[5],"1.26 fold enrichment (6-mer frequency, TF over GST control)"
same,binding signal,[6],"1.19 fold enrichment (6-mer frequency, TF over GST control)"
same,binding signal,[7],"1.25 fold enrichment (6-mer frequency, TF over GST control)"
same,binding signal,[8],"1.11 fold enrichment (6-mer frequency, TF over GST control)"
same,binding signal,[9],"1.26 fold enrichment (6-mer frequency, TF over GST control)"
same,binding signal,[10],"1.24 fold enrichment (6-mer frequency, TF over GST control)"
same,binding signal,[11],"1.34 fold enrichment (6-mer frequency, TF over GST control)"
same,binding signal,[12],"1.26 fold enrichment (6-mer frequency, TF over GST control)"
same,binding signal,[13],"1.37 fold enrichment (6-mer frequency, TF over GST control)"
same,binding signal,[14],"1.29 fold enrichment (6-mer frequency, TF over GST control)"
same,binding signal,[15],"1.21 fold enrichment (6-mer frequency, TF over GST control)"
same,binding signal,[16],"1.15 fold enrichment (6-mer frequency, TF over GST control)"
same,binding signal,[17],"1.33 fold enrichment (6-mer frequency, TF over GST control)"
same,binding signal,[18],"1.23 fold enrichment (6-mer frequency, TF over GST control)"
